In the library only some 2.5% were active in any assay of this set; here they are far more common.
aSyn rescue – qHTS of alpha-syn Inhibitors; Yeast expressing alpha-synuclein, growth rescue, BacTiter-Glo, 24 h; 0.14% of 370,000 active; AID 652106, 2013; Potency, µM (doses to about 46.1 µM), for the others: at the top dose growth rescue (activation), actives largely listed as activators; note: potency is the fitted concentration of half-maximal effect; % of control where 0% means no effect; nearly all actives have a fitted effect of over 65% in size
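Galactose-induced alpha-syn yeast (OD600=0.02, raffinose-pregrown) + pinned cpd, 24 hr, 30 deg C; growth by BacTiter-Glo luminescence. Growth restoration scores as activation.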
pAkt inh – HTS Assay for Inhibitors of Akt Phophorylation: Primary Screen; Neuro2A IGF-stimulated pAkt S473 HTRF, 20 min; hits give low values; activity change, % for hits at 50 µM; 0.32% of 360,000 active; AID 651550, 2012; in the data active = activity change below about -80%; inconclusive = mostly about -51% to -80%; note: % is set by controls: 0 for no effect and ±100 for the full control effect
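Neuro2A cells in DMEM with 0.5% FBS, overnight at 37 deg C, given compound at single 50 µM final, then IGF (6 nM final) for 20 min at 37 deg C. Lysed; phospho-Akt Ser473 by HTRF after 24 h, 665/615 ratio.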
TDP-43 yeast inh – qHTS of TDP-43 Inhibitors; Potency, µM (titrated, usually from 46.1 µM), for inactives: top-dose growth rescue (activation), hits mostly activators; TDP-43 expressing yeast growth rescue, BacTiter-Glo, 24 h; 1.8% of 410,000 active; AID 652104, 2013; note: potency is the fitted concentration of half-maximal effect; % of control where 0% means no effect; nearly all actives have a fitted effect of over 50% in size
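Growth rescue of TDP-43-toxic yeast measured as ATP luminescence (BacTiter-Glo). Cells grown to mid-log in raffinose, induced in galactose at OD600=0.02, exposed to compound 24 hr at 30 deg C.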
Mito fusion yeast – qHTS Assay for Small Molecule Inhibitors of Mitochondrial Division or Activators of Mitochondrial Fusion; S. cerevisiae fusion-defective mutant growth rescue, CellTiterGlo 48 h; Potency, µM (series often up to 46.1 µM), for the others: top-dose growth rescue (activation), actives largely listed as activators; 0.23% of 320,000 active; AID 485298, 2010; note: potency is the fitted concentration of half-maximal effect; % of control where 0% means no effect; nearly all actives have a fitted effect of over 45% in size
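Compounds are tested for their ability to restore growth of mitochondrial fusion-defective yeast strains at non-permissive 37C in YPEG medium over 48 hours. Viability is quantified by luciferase luminescence.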
CCT modulator – High-Throughput Screening for Modulators of Cytosolic Chaperonin Activity; purified chaperonin ATPase assay, HTRF ADP detection, 30 min; activity change, % (test concentration not listed), hits read low; 0.3% of 360,000 active; in the data active = activity change below about -30%; note: % is set by controls: 0 for no effect and ±100 for the full control effect
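We incubate TRiC, 40 or 20 nM final, with library compounds at 76 uM and 10 uM ATP for 30 min at 37 °C. ADP formed is detected with Transcreener HTRF reagents after 30 min at room temperature.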
Anesthetic bind – qHTS Assay for Identification of Novel General Anesthetics; Ferritin light chain (Equus caballus), P02791; apoferritin/1-aminoanthracene competitive binding, fluorescence; Potency, µM (titrated, usually from 77.5 µM), for inactives: top-dose activity change, negative = displacement, most hits filed as inhibitors; 0.074% of 350,000 active; AID 485281, 2010; note: potency is the fitted concentration of half-maximal effect; % is set by controls: 0 for no effect and ±100 for the full control effect; nearly all actives have a fitted effect of over 20% in size
Target sequence (P02791 2-175 limits assumed): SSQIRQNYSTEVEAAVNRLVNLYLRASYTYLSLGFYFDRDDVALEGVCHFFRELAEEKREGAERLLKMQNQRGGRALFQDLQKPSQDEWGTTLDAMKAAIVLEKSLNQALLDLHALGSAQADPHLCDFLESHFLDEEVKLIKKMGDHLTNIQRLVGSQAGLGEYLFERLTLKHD
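Horse-spleen apoferritin (10 uM) was mixed with 50% saturated 1-aminoanthracene in PBS, exposed to compounds for 10 min at room temperature, and read for fluorescence (ex 380 nm, em 535 nm). Competitive displacement was fitted with a four-parameter Hill equation.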
Starred values were filed as active, the others as inactive; [ ] = another dose, or the depositor's remark. Unless noted, calls come from the whole dose curve; as a rule, active = well fitted curve in the direction sought with a large enough effect; inconclusive = small, poorly fitted or top-dose-only effect, or another doubt; inactive = no such curve, though single readings can be large; an effect the other way counts as inactive or inconclusive.

`CN(C)c1cccc(NC(=O)c2cccc3c(-c4ccc(F)c(F)c4)coc23)c1` gave aSyn rescue 4.5%, pAkt inh inactive, TDP-43 yeast inh 14.1µM* and CCT modulator -0.6.
Oc1ccc(Oc2ccc3c(C(F)(F)F)cc(C(F)(F)F)nc3n2)cc1 was read as aSyn rescue 16.2%, pAkt inh -115.6%*, TDP-43 yeast inh inconclusive, Mito fusion yeast 1.9%, CCT modulator -1.6 and Anesthetic bind inconclusive.
FC(F)(F)c1ccc(-c2noc(-c3ccccc3Br)n2)cc1 was read as TDP-43 yeast inh 19.8% and Anesthetic bind 0.7%.
`CCOC(=O)c1cc(S(=O)(=O)NCc2ccc(C)cc2)[nH]n1` gave TDP-43 yeast inh 9.2% and Anesthetic bind -1.2%.
For Oc1ccc(CNc2cccc(F)c2F)c2cccnc12 the results were Mito fusion yeast 1.2%.
`CC(C)(C)c1nnc(NC(=O)C2CCN(C(=O)c3ccccc3)CC2)s1` gave aSyn rescue 3.1%.
For CCc1cccc(C)c1NC(=O)c1cc(S(=O)(=O)N(Cc2ccc(C(=O)OC)cc2)Cc2ccc(OC)c(OC)c2)ccc1F the results were TDP-43 yeast inh 22.5% and Anesthetic bind -13.9%.
`O=C(NCc1ccccn1)c1cc(-c2ccccc2)nc2ccccc12` gave aSyn rescue inconclusive, pAkt inh inactive, TDP-43 yeast inh inconclusive, Mito fusion yeast 2.2%, CCT modulator -3.8 and Anesthetic bind -8.0%.
`CSc1nnc(NC(=O)Cc2coc3cc(C)ccc23)s1` gave TDP-43 yeast inh 23.2% and Anesthetic bind -10.3%.
`Nc1nc(SCc2ccccc2)sc1C(=O)N1CCCCC1` gave aSyn rescue 15.5%, pAkt inh inactive, TDP-43 yeast inh 12.6µM* and CCT modulator 1.3.
`Cc1cccc(-c2noc(CN(C3CCCCC3)S(=O)(=O)c3ccc(F)cc3)n2)c1` gave TDP-43 yeast inh 3.8% and Anesthetic bind 66.9%.
For CCOc1cccc(-c2nc(C(N)=O)c3[nH]c(=O)n(-c4cccc(Cl)c4)c3n2)c1O the results were aSyn rescue -7.6%, pAkt inh inactive, TDP-43 yeast inh inconclusive, Mito fusion yeast -2.2%, CCT modulator -37.5* and Anesthetic bind 0.5%.
Screening Cc1cccc(-c2cc(C(=O)NCc3ccccn3)c3ccccc3n2)c1 returned aSyn rescue -2.7%, pAkt inh inactive, TDP-43 yeast inh 35.5µM*, Mito fusion yeast 10.7%, CCT modulator -5.1 and Anesthetic bind -7.0%.
O=C(O)COc1ccccc1C(Nc1cccnc1)c1cc(Cl)c2cccnc2c1O (centres undefined) was read as aSyn rescue -5.6%, pAkt inh inactive, TDP-43 yeast inh -15.7%, Mito fusion yeast 3.4%, CCT modulator -2.4 and Anesthetic bind 28.2µM*.
Screening COc1ccc(-c2cc3c(c4c2ccn4C)C2CCC3O2)cn1 (centres undefined) returned aSyn rescue inconclusive, pAkt inh inactive, TDP-43 yeast inh 12.6µM* and CCT modulator -2.9.
Fc1ccc(Nc2ncnc3sc4c(c23)CCC4)cc1 was read as aSyn rescue 31.6µM*, pAkt inh inactive, TDP-43 yeast inh 17.8µM*, Mito fusion yeast -10.7%, CCT modulator -0.6 and Anesthetic bind inconclusive.
`COc1cc(NC(=O)C(Cc2ccccc2)n2cccc2)cc(OC)c1` (centres undefined) gave aSyn rescue 4.7%, pAkt inh inactive, TDP-43 yeast inh 20µM*, Mito fusion yeast 12.5%, CCT modulator -0.3 and Anesthetic bind -7.2%.
For CCN1C(=O)[C@H]2[C@@H](c3ccc(-c4ccc(Cl)c(Cl)c4)c(OC)c3)N[C@@](C)(C(=O)OC)[C@H]2C1=O the results were aSyn rescue -0.8%, pAkt inh inactive, TDP-43 yeast inh 4.6%, Mito fusion yeast 4.4% and CCT modulator 1.5.
For CC1(C(=O)Nc2nc3ccccc3s2)CC1(Br)Br (centres undefined) the results were aSyn rescue 7.7%, pAkt inh inactive, TDP-43 yeast inh 10µM*, Mito fusion yeast 12.2%, CCT modulator -2.9 and Anesthetic bind -32.4%.
For CCS(=O)(=O)c1ncc(Cl)c(C(=O)N(Cc2ccccc2)Cc2ccco2)n1 the results were TDP-43 yeast inh inconclusive and Anesthetic bind -7.6%.
Screening CC(C)c1ccccc1NC(=O)CSc1nnc(COc2ccccc2Cl)o1 returned TDP-43 yeast inh 20µM* and Anesthetic bind 58.9%.
Screening Cc1nc2ccc(S(=O)(=O)Nc3ccc(-c4nc5cccnc5s4)cc3)cc2s1 returned aSyn rescue 5.7%, pAkt inh inactive, TDP-43 yeast inh 0.0%, Mito fusion yeast inconclusive, CCT modulator -5.7 and Anesthetic bind 4.8%.
O=C(c1cn(-c2ccc(Cl)c(Cl)c2)nn1)C1CC1 was read as aSyn rescue 9.8%, pAkt inh inactive, TDP-43 yeast inh 8.91µM*, Mito fusion yeast 1.0%, CCT modulator -1.7 and Anesthetic bind -1.3%.
C=CCOc1ccc(/C=C/C(=O)OCC(=O)NCCc2ccccc2)cc1 was read as aSyn rescue 24.2%, pAkt inh inactive, TDP-43 yeast inh 25.1µM*, Mito fusion yeast 5.4% and CCT modulator 1.9.
COc1cc(F)c(C2=CC(=O)C[C@H](c3ccc4c(c3)OCO4)C2)cc1F was read as aSyn rescue -1.9%, pAkt inh inactive, TDP-43 yeast inh 12.6µM*, Mito fusion yeast 11.1% and CCT modulator -0.7.
Screening O=C(Nc1ccc([N+](=O)[O-])cc1)c1ccc(S(=O)(=O)N2CCCC2)cc1 returned aSyn rescue -2.8%, pAkt inh inactive, TDP-43 yeast inh -13.0%, Mito fusion yeast 0.8%, CCT modulator -1.0 and Anesthetic bind 4.2%.
`O=C(O/N=C/c1ccc2c(c1)OCO2)c1ccc([N+](=O)[O-])cc1` gave aSyn rescue -0.3%, pAkt inh inactive, TDP-43 yeast inh -4.9%, Mito fusion yeast -3.8%, CCT modulator -30.6* and Anesthetic bind -2.1%.
Screening Cc1ccc(C)c(NC(=O)CCCN2C(=O)C(c3ccccc3)Oc3cccnc32)c1 (centres undefined) returned TDP-43 yeast inh 12.9% and Anesthetic bind 44.9%.
Screening O=C(C1=C(O)/C(=C/c2ccc(O)cc2)CCC1)C(F)(F)F returned aSyn rescue -28.9%, pAkt inh inactive, TDP-43 yeast inh 22.4µM*, Mito fusion yeast 11.2%, CCT modulator -3.0 and Anesthetic bind inconclusive.
For CN(C(=O)CSc1nc2ccc(NC(=O)CCc3ccccc3)cc2s1)c1ccccc1 the results were TDP-43 yeast inh inconclusive and Anesthetic bind 85.8%.
Screening CCCCC(=O)NCCc1c(Cc2ccccc2)[nH]c2ccccc12 returned Anesthetic bind 2.3%.

Bioassay records (PubChem)
